This passage reports inhibition results from PubChem BioAssay AID1259372 (The Scripps Research Institute Molecular Screening Center, 2018).

Each structure is given as a SMILES string. About 760 (16%) of roughly 4,700 compounds were called active. The list is a sample of the results. Unmarked numbers belong to inactive results.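 The calls were made as follows: active = inhibition above a cutoff derived from the DMSO control wells (cut at about 28% in these data); inactive = the rest.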

For the experiment, the target named is Microphthalmia-associated transcription factor (Homo sapiens) (UniProt O75030). The experiment is described as follows: MITF inhibitors, retest of hits, confirmation, biochemical, AlphaScreen, triplicate (AID 1259372). To be noted: AlphaScreen MITF homodimerization, biotin/His-MITF beads; at 2.6 µM; hits give high values. On the technique in general: Bead proximity is the source of the signal in Alpha formats.
Chain of Microphthalmia-associated transcription factor (Homo sapiens) (O75030 whole entry, looked up): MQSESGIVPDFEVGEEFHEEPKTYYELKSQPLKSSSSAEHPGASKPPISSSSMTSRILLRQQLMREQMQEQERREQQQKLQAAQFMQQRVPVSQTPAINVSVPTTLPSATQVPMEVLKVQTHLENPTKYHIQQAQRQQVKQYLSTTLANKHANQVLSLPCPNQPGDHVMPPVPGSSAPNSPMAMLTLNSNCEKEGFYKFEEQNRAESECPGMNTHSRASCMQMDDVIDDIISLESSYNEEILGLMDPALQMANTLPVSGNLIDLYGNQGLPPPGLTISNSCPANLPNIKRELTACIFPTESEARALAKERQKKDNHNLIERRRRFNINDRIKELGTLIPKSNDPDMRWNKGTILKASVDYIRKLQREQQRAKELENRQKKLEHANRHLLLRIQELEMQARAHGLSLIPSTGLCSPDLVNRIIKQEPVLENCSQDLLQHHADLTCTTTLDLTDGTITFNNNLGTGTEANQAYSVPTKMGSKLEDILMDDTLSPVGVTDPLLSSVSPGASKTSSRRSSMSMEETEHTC
As for `COc1ccc(C(=O)N2CCN(Cc3ccccc3C(F)(F)F)CC2)cc1OC`, the inhibition (as a rule, the relative decrease from the control value, in per cent) is 3.61%.
`COc1cc(CN2CCN(Cc3ccc(OC)c(OC)c3)CC2)cc(OC)c1`: the inhibition is 4.54%.
For `O=C(OCCN1CCOCC1)c1c(Cl)nc2sccn12` the value was 9.99%; for `Cc1cc(NC(=O)CSc2ccc(-c3ccccn3)nn2)no1`, 49% (active).
Take `CC1CN(CCOc2ccccc2[N+](=O)[O-])CC(C)O1` (stereo unspecified): the inhibition was 6.95%.
For `COc1cccc(CN2CCN(CCCc3ccccc3)CC2CCO)c1` (stereo unspecified) the value was -0.58%.
As for `c1cncc(CCNc2ccc3ncc(-c4cc5ccccc5o4)n3n2)c1`, the figure is 2.68%; as for `CCN1CCN(CCOCCOc2ccccc2OCc2ccccc2)CC1`, 2.12%.
For `COc1ccc(CN2CCCC(C(=O)N3CCCCC3)C2)cc1` (stereo unspecified) the value was -32.4%; for `COc1cc2nc(-c3cccc(C(C)=O)c3)nc(N)c2cc1OC`, -8.94%; for `COc1ccc(CN2CCC(C(=O)N3CCN(Cc4ccccc4)CC3)CC2)cc1`, 13.8%.
As for `Nc1ccc(S(=O)(=O)O)c2cc(S(=O)(=O)O)cc(O)c12`, the inhibition was 42.7% (active).
As for `CC(NCCCN1CCOCC1)C(=O)Nc1ccccc1` (stereo unspecified), the inhibition was 5.64%.
With `COc1cc(N2CCOCC2)ccc1Nc1cc(Nc2ccccc2-n2cccn2)c(C(F)(F)F)cn1`, the inhibition is 31.5% (active).
As for `COc1cccc(CN2CCC(C(=O)NCCc3ccccc3)CC2)c1`, the figure is 8.72%; as for `COCCCN1C(=O)c2cccc3c(C(=O)c4ccccc4)ccc(c23)C1=O`, 10.4%; as for `C=CCNC(=O)c1sc(=S)n(CC)c1N`, 0.63%.
For the compound `COc1cc(CN2CCN(C(=O)C(c3ccccc3)c3ccccc3)CC2)cc(OC)c1OC`, the inhibition is 5.49%.
As for `O=C(O)C1C2C=CC(O2)C1C(=O)Nc1nccs1` (stereo unspecified), the figure is -0.18%; as for `COc1cccc(CN2CCN(C(=O)c3ccccc3F)CC2)c1`, -1.9%.
As for `COc1ccc(OC)c(CN2CCN(Cc3ccc(Cl)cc3)CC2)c1`, the figure is 7.55%.
As for `COc1cccc(CN2CCN(Cc3ccc(C(F)(F)F)cc3)CC2)c1OC`, the figure is 1.8%; as for `COc1cc(CN2CCN(Cc3ccco3)CC2)c([N+](=O)[O-])cc1OC`, 16.3%.
For the compound `COc1ccc2c(c1)CC(c1nc(Nc3ccc4cnccc4c3)c3ccccc3n1)CO2` (stereo unspecified), the inhibition was 58.2% (active).
With `CC[C@@H]1NC(=O)[C@H]2CN(C(=O)NCc3ccccc3)CCN2C1=O`, the inhibition was 73.6% (active).
As for `CCCCC(=O)NCc1ccc(F)cc1`, the figure is 17.4%; as for `O=C(CCC(=O)OCc1ccc(Cl)cc1)Nc1ccc([N+](=O)[O-])cc1`, 13.1%; as for `CN(CCC(=O)O)Cc1cccc(Cl)c1`, -8.04%.
As for `Fc1ccc(CN2CCN(C3CCCC3)CC2)cc1`, the figure is 5.12%; as for `CN1CCN(CCOCCOc2ccccc2Cl)CC1`, 6.9%.
For `CCN1CCN(CCCCOc2ccccc2F)CC1` the value was 6.76%; for `COc1ccc(CN2CCN(Cc3cc(OC)c(OC)c(OC)c3)CC2)cc1`, 1.87%.
Consider `C1=CC2CC1CC2CN1CCN(Cc2c[nH]c3ccccc23)CC1` (stereo unspecified), for which the inhibition was -0.81%.
Consider `COc1ccc(CN2CCN(Cc3cccc(Br)c3)CC2)c(OC)c1`, for which the inhibition was 8.87%.
For `Cc1cccc(CSc2n[nH]c(=O)[nH]c2=O)c1` the value was -2.69%.
For `CC1CCC2C(=O)N(c3ccc(I)cc3)C(=O)C2C1` (stereo unspecified) the value was -5.9%; for `CCOc1cccc(C2C(C(=O)OCCOc3ccccc3)=C(C)NC3=C2C(=O)CCC3)c1` (stereo unspecified), 2.03%.
With `CC(C)(C)NCCOCCOc1ccc(Cl)c(Cl)c1`, the inhibition is 4.77%.
For `COc1cc(OC)c(OC)cc1CN1CCN(Cc2ccc(F)cc2)CC1` the value was -1.09%; for `Cc1ccc(CN2CCN(Cc3ccncc3)CC2)cc1`, 15.2%.
With `Cc1cc(C(C)(C)C)ccc1OCCN1CCNCC1`, the inhibition was -3.14%.
In the case of `COc1cccc(-c2ncnn2-c2sc3c(c2C#N)CCCCC3)c1`, the inhibition was -10.4%.
For `COc1cccc(C(=O)N2CCN(Cc3cc(OC)c(OC)cc3OC)CC2)c1` the value was 0.86%.
For `COc1ccc(OC)c(CN2CCN(Cc3ccccc3OC)CC2)c1` the value was 10.6%; for `CCN(Cc1ccccc1)Cc1ccc([N+](=O)[O-])cc1`, -4.11%; for `COc1ccc2c(c1)CC(C(=O)Nc1ccc(-c3cn[nH]c3)cc1OCc1ccccc1)CO2` (stereo unspecified), 56% (active).
For `COc1cccc(OC)c1C(=O)N1CCN(Cc2ccccc2F)CC1` the value was 6.68%; for `COc1cc(CN2CCN(Cc3ccc(Cl)cc3)CC2)c([N+](=O)[O-])cc1OC`, 5.78%.
For the compound `c1ccc(Oc2cccc(OCCCCn3cncn3)c2)cc1`, the inhibition was -15.6%.
As for `CCCn1c(C)cc(-c2csc(NC(=O)Cc3ccsc3)n2)c1C`, the figure is 21.7%; as for `Cc1cccc(NC(=O)CNCCN2CCCCC2)c1C`, 7.31%.
As for `CSc1nnc(SCc2nc3sc(C(=O)O)c(C)c3c(=O)[nH]2)s1`, the figure is 14.3%; as for `O=C1c2ccccc2C(O)N1Cc1ccccc1Cl` (stereo unspecified), -9.08%.
As for `O=C(CNCc1ccc(F)cc1)Nc1ccc(N2CCCC2)cc1`, the figure is 17.1%; as for `c1cc2c(cc1CN1CCN(C3CCCC3)CC1)OCO2`, -0.1%.
Consider `COc1ccc(C(=O)NCCN2CCN(c3nc4c(C)c(C)ccc4s3)CC2)cc1`, for which the inhibition is -5.73%.
